Data as given in PubChem BioAssay (Tox21).
Results filed as inconclusive are left out. A call without a number means that no potency is given here. Unmarked numbers belong to inactive results. Active and inactive are the calls of the source. Calls come from the whole dose curve; as a rule, active = well fitted curve in the direction sought with a large enough effect in the repeat runs; inconclusive = weak or mixed curves; inactive = no such curve, though single readings can be large; an effect the other way counts as inactive or inconclusive.

Target: Voltage-gated inwardly rectifying potassium channel KCNH2 (Homo sapiens) (UniProt Q12809)
Sequence (Q12809 whole entry, looked up): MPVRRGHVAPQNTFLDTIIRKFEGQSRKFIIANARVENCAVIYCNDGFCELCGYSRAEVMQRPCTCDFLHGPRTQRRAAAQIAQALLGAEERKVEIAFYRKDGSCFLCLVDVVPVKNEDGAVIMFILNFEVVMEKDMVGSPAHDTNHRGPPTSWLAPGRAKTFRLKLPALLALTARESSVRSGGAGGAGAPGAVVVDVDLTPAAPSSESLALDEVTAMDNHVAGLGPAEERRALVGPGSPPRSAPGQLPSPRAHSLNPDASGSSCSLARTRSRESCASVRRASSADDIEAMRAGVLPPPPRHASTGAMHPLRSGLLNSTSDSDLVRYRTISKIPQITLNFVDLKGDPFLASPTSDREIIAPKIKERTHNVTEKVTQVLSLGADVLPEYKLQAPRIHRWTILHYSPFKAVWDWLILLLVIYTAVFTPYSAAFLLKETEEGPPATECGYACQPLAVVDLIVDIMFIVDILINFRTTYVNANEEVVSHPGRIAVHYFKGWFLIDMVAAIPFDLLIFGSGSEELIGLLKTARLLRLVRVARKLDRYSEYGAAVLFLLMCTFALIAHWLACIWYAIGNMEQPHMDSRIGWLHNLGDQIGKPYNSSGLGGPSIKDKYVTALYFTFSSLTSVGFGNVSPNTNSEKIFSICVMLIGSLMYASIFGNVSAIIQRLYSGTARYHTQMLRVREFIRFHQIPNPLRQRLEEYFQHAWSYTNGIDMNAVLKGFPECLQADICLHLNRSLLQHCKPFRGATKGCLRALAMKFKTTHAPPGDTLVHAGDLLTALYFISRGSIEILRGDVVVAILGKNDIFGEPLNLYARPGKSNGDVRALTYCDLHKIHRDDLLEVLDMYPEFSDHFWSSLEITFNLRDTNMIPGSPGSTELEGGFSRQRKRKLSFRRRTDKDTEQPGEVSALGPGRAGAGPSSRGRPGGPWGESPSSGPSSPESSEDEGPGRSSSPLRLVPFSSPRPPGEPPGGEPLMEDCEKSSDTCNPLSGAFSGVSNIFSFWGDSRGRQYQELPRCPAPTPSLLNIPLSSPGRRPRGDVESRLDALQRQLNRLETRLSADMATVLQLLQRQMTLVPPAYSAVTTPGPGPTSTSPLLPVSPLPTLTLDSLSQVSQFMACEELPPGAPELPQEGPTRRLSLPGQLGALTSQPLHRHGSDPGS
Experiment: Human Ether-a-go-go-Related Gene (hERG) channel small molecule antagonists: fluorescence cell-based qHTS assay (AID 1671200);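 for activity change, negative = inhibition: hERG-expressing U2OS cells given a thallium stimulus after FluxOR II dye loading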
Conditions: hERG-U2OS cells, FluxOR thallium flux fluorescence; series mostly up to 76.8 µM
How it was run: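 hERG-U2OS cells plated overnight at 37 C, loaded with FluxOR II dye 1 h at RT in dark; after 10 min, thallium stimulus added. Fluorescence (480/540 nm) read kinetically for 2 min at 1 s intervals.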
Note: nearly all actives have a fitted effect of over 50% in size.
Potency is the fitted concentration of half-maximal effect.

Structure (SMILES) | Potency | activity change, negative = inhibition
CCCCCCCCCCCCCCC1CO1 (configuration not stated) | inactive | 
CC(=O)O[C@@H]1C(=O)O[C@@H]2[C@H]1OC(=O)[C@@H]2OC(C)=O | inactive | 
CCCCC(CC)(CO)CO | inactive | 
N#CCc1cccc(C(F)(F)F)c1 | inactive | 
CC(C)(C)c1ccc(S)cc1 | inactive | 
O=C(O)c1cn(C2CC2)c2cc(Cl)c(F)cc2c1=O | inactive | 
CC[C@@H]1C[C@H](N(Cc2cc(C(F)(F)F)cc(C(F)(F)F)c2)C(C)=O)c2cc(C(F)(F)F)ccc2N1C(=O)OC(C)C | inactive | 
CC(=O)/C=C/C1C(C)=CCCC1(C)C (configuration not stated) | inactive | 
CC(C)c1cccc(C(C)C)c1NC(=O)NS(=O)(=O)c1cc(C(C)(C)O)co1 | inactive | 
C1CCC2OC2C1 (configuration not stated) | inactive | 
CC(C)CCCC(C)CCO (configuration not stated) | inactive | 
O=[N+]([O-])c1cccc(Cl)c1Cl | inactive | 
CCCCCCCCN(C)C | inactive | 
O=C(C(=O)c1ccc(Br)cc1)c1ccc(Br)cc1 |  | -1.71% [at 15.8 µM]
CC(C)CC=O | inactive | 
COc1ccc(OC)c(OC)c1 | inactive | 
CC(=O)OCCc1ccccc1 | inactive | 
C=CCCCCCC | inactive | 
COc1ccc(C(C)=O)cc1 | inactive | 

Structure (SMILES) | Potency | activity change, negative = inhibition
O=C(/C=C/c1ccc(O)c(O)c1)O[C@@H]1C[C@](O)(C(=O)O)C[C@@H](O)[C@H]1O | inactive | 
COC(Cc1ccccc1)OC | inactive | 
O=C(Cl)c1c(Cl)cccc1Cl | inactive | 
CCc1nn(C2CCCCC2)c2cc(C3(C#N)CCC(C(=O)O)CC3)ccc12 (configuration not stated) | inactive | 
CCCCCCCCC(CO)CCCCCC (configuration not stated) | inactive | 
CC(=O)N(CC(=O)N(C)C)c1ccccc1 | inactive | 
Cc1cccc(OCCOc2cccc(C)c2)c1 | inactive | 
CC(C)CCCCCCOC(=O)c1ccc(C(=O)OCCCCCCC(C)C)c(C(=O)OCCCCCCC(C)C)c1 | inactive | 
C[Si](C)O[Si](C)(C)O[Si](C)(C)O[Si](C)C | inactive | 
Cn1sccc1=O | inactive | 
CCCCCCCCCC(=O)OCC | inactive | 
C=C(C)C(=O)OCCN(C)C | inactive | 
O=C1c2cccc(O)c2C(=O)c2c(O)cc(CO)cc21 | inactive | 
Cc1cccc(Oc2ccccc2)c1 | 13.5 µM (active) | 
CCOc1ccc(NC(=O)CC(C)=O)cc1 | inactive | 
CC1=CCC(C(C)C)C=C1 (configuration not stated) | inactive | 
CC(CN)CCCN (configuration not stated) | inactive | 
CC(C)(C)c1cc(CCC(=O)OCC(COC(=O)CCc2cc(C(C)(C)C)c(O)c(C(C)(C)C)c2)(COC(=O)CCc2cc(C(C)(C)C)c(O)c(C(C)(C)C)c2)COC(=O)CCc2cc(C(C)(C)C)c(O)c(C(C)(C)C)c2)cc(C(C)(C)C)c1O | inactive | 

Target: Cytochrome P450 3A4 (Homo sapiens) (UniProt P08684)
Sequence (P08684 whole entry, looked up): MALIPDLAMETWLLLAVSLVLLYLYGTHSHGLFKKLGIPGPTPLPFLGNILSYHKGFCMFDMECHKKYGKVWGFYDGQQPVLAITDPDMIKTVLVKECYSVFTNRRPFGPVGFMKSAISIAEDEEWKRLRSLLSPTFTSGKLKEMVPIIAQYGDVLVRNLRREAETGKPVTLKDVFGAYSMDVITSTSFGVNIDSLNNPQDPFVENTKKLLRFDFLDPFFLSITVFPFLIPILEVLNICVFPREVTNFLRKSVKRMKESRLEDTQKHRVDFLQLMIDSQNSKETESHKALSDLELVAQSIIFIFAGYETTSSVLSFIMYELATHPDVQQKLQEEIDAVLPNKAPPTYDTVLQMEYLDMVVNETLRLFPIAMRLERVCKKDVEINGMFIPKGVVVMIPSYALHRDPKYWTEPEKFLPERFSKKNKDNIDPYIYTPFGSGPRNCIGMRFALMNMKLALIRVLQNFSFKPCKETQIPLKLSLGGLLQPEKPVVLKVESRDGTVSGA
Experiment: Cytochrome P450 Family 3 Subfamily A Member 4 (CYP3A4) small molecule antagonists: luciferase reporter qHTS assay (AID 1671201)
Conditions: P450-Glo CYP3A4 enzyme, luciferin luminescence, 1 h; series mostly up to 115 µM
How it was run: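 P450-Glo CYP3A4 luminescent assay: compounds preincubated 10 min at room temperature with enzyme and proluciferin substrate, NADPH regeneration added, 1 h room-temperature reaction, stopped with luciferin detection reagent; luminescence read after 20 min. Ketoconazole positive control.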

Structure (SMILES) | Potency | activity change, negative = inhibition
CCCCCCCCCCCCCCC1CO1 (configuration not stated) | inactive | 
CC(=O)O[C@@H]1C(=O)O[C@@H]2[C@H]1OC(=O)[C@@H]2OC(C)=O | inactive | 
CC(C)(Oc1ccc(Cl)cc1)C(=O)OCCCOC(=O)C(C)(C)Oc1ccc(Cl)cc1 | inactive | 
CCCCC(CC)(CO)CO | inactive | 
N#CCc1cccc(C(F)(F)F)c1 | inactive | 
CC(C)(C)c1ccc(S)cc1 | inactive | 
O=C(O)c1cn(C2CC2)c2cc(Cl)c(F)cc2c1=O | inactive | 
CC[C@@H]1C[C@H](N(Cc2cc(C(F)(F)F)cc(C(F)(F)F)c2)C(C)=O)c2cc(C(F)(F)F)ccc2N1C(=O)OC(C)C | 0.894 µM (active) | 
CC(=O)/C=C/C1C(C)=CCCC1(C)C (configuration not stated) | inactive | 
CC(C)c1cccc(C(C)C)c1NC(=O)NS(=O)(=O)c1cc(C(C)(C)O)co1 | inactive | 
C1CCC2OC2C1 (configuration not stated) | inactive | 
CC(C)CCCC(C)CCO (configuration not stated) | inactive | 
O=[N+]([O-])c1cccc(Cl)c1Cl | inactive | 
CCCCCCCCN(C)C | inactive | 
O=C(C(=O)c1ccc(Br)cc1)c1ccc(Br)cc1 |  | 4.73% [at 23.6 µM]
COc1ccc(OC)c(OC)c1 | inactive | 
CC(=O)OCCc1ccccc1 | inactive | 
C=CCCCCCC | inactive | 

Structure (SMILES) | Potency | activity change, negative = inhibition
COc1ccc(C(C)=O)cc1 | inactive | 
O=C(/C=C/c1ccc(O)c(O)c1)O[C@@H]1C[C@](O)(C(=O)O)C[C@@H](O)[C@H]1O | inactive | 
COC(Cc1ccccc1)OC | inactive | 
O=C(Cl)c1c(Cl)cccc1Cl | inactive | 
CCc1nn(C2CCCCC2)c2cc(C3(C#N)CCC(C(=O)O)CC3)ccc12 (configuration not stated) | inactive | 
CCCCCCCCC(CO)CCCCCC (configuration not stated) | inactive | 
CC(=O)N(CC(=O)N(C)C)c1ccccc1 | inactive | 
CC(C)CCCCCCOC(=O)c1ccc(C(=O)OCCCCCCC(C)C)c(C(=O)OCCCCCCC(C)C)c1 | inactive | 
Cn1sccc1=O | inactive | 
CCCCCCCCCC(=O)OCC | inactive | 
C=C(C)C(=O)OCCN(C)C | 36 µM (active) | 
O=C1c2cccc(O)c2C(=O)c2c(O)cc(CO)cc21 | inactive | 
Cc1cccc(Oc2ccccc2)c1 | 34.7 µM (active) | 
CCOc1ccc(NC(=O)CC(C)=O)cc1 | inactive | 
CC1=CCC(C(C)C)C=C1 (configuration not stated) | 25.2 µM (active) | 
CC(CN)CCCN (configuration not stated) | 6.33 µM (active) | 
CC(C)(C)c1cc(CCC(=O)OCC(COC(=O)CCc2cc(C(C)(C)C)c(O)c(C(C)(C)C)c2)(COC(=O)CCc2cc(C(C)(C)C)c(O)c(C(C)(C)C)c2)COC(=O)CCc2cc(C(C)(C)C)c(O)c(C(C)(C)C)c2)cc(C(C)(C)C)c1O | inactive | 
